Consider 21 compounds from PubChem BioAssay (EPA / NIEHS).

Read-out in experiment [1]: Cytochrome P450 2B6 (Homo sapiens) (UniProt P20813)
Nature of the experiment: CLD_CYP2B6_48hr: CellzDirect (CLD) Gene Expression Assay for xenobiotic metabolism (CYP2B6) at 48 hours (AID 2283699).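 Also: actives raise transcript level above DMSO so potency reflects induction.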 The gist of the method:
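CYP2B6 transcript induction, read by quantitative nuclease protection (S1 digestion, chemiluminescent detection) 48 h after dosing, is fitted upward against 0.2% DMSO. Cultured human liver primary cells, two donor preparations, received fresh chemical daily over multiple concentrations.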

Read-out in experiment [2]: xenobiotic metabolism (CYP1A2), CYP1A2 (gene 1544)
Nature of the experiment: CLD_CYP1A2_48hr: CellzDirect (CLD) Gene Expression Assay for xenobiotic metabolism (CYP1A2) at 48 hours (AID 2283703). The gist of the method: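 Cytotoxicity was flagged yes/no from morphology, while CYP1A2 transcript induction was detected by qNPA chemiluminescence after a 48-hour exposure. Human primary hepatocyte cultures from separate donors received fresh dosing solutions daily over two days, with 0.2% DMSO as vehicle and baseline.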

Read-out in experiment [3]: Broad substrate specificity ATP-binding cassette transporter ABCG2 (Homo sapiens) (UniProt Q9UNQ0)
Kind of experiment: CLD_ABCG2_48hr: CellzDirect (CLD) Gene Expression Assay for ABC Transporter (ABCG2) at 48 hours (AID 2283704).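 As to AC50: potency for induction of ABCG2 mRNA above the DMSO baseline.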 The gist of the method: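 ABCG2 transcript measured at 48 h by quantitative nuclease protection (chemiluminescent) and fitted for increase relative to 0.2% DMSO. Hepatocyte cultures from separate donors got fresh compound daily over two days; morphology annotated cytotoxicity.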

Read-out in experiment [4]: xenobiotic metabolism (CYP1A1), CYP1A1 (gene 1543)
Kind of experiment: CLD_CYP1A1_48hr: CellzDirect (CLD) Gene Expression Assay for xenobiotic metabolism (CYP1A1) at 48 hours (AID 2283705). The gist of the method: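 CYP1A1 transcript measured by quantitative nuclease protection (chemiluminescent) 48 h after two daily treatments of human hepatocyte cultures, versus 0.2% DMSO. Morphology-based cytotoxicity flags accompany data; two donor preparations used.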

A short description of experiment [5]: STM_H9_OrnithineISnorm_perc: Stemina devTOX quickPredict H9 human embryonic stem cell (hESC)-based Assay for Ornithine (ORN) Metabolite Biomarker, Normalized (AID 2283712; active = hit-call score of the fitted dose curve at least 0.9, where 1 is the maximum; inactive = score below 0.9;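 also: ornithine released into spent medium during last day measured by mass spectrometry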). The gist of the method:
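UPLC-HRMS readout: endogenous ornithine EIC area / 13C-ORN internal standard, then % of 0.1% DMSO median. H9 hESCs (pluripotent), 72h exposure, re-dosed with fresh media q24h; last 24-h spent media, deproteinized in 40% acetonitrile.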

Experiment [6] in a line: STM_H9_CystineISnorm_perc: Stemina devTOX quickPredict H9 human embryonic stem cell (hESC)-based Assay for Cystine (CYSS) Metabolite Biomarker, Normalized (AID 2283713; active = hit-call score of the fitted dose curve at least 0.9, where 1 is the maximum; inactive = score below 0.9). The gist of the method:
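UPLC-HRMS read-out: endogenous cystine peak area in spent medium, normalized to isotope-labeled internal standard and to median of 0.1% DMSO controls. Pluripotent H9 cells, 72h exposure, daily medium/compound replenishment; medium from last 24h sampled.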

Experiment [7] can be described thus: Tanguay_ZF_120hpf_ActivityScore_legacy: (Legacy) Oregon State University Tanguay Lab 120 Hour Post-fertilization zebrafish Assay Score for Activity (AID 2283742).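 As to AC50: dechorionated Tropical 5D wild-type zebrafish embryos held singly per well.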 The gist of the method: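 Binary scoring of mortality and morphology by brightfield at 24 and 120 hpf, summarised into one activity score from 18 components relative to DMSO. Wild-type Tropical 5D zebrafish, chorion removed at 4 hpf, static exposure 6–120 hpf, 28 °C.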

Experiment [8] in a line: CLD_ACTIN_48hr: CellzDirect (CLD) Gene Expression Assay for Baseline Control (Actin) at 48 hours (AID 2283702). The gist of the method:
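Background-control actin mRNA read by qNPA chemiluminescence at 48 h. Human hepatocyte cultures from two donors received fresh multi-concentration chemical doses daily for two days; 0.2% DMSO served as vehicle baseline.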

Read-out in experiment [9]: alkyl and aryl transferase (GSTA2), GSTA2 (gene 2939)
Nature of the experiment: CLD_GSTA2_48hr: CellzDirect (CLD) Gene Expression Assay for alkyl and aryl transferase (GSTA2) at 48 hours (AID 2283708).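 Also: active means mRNA induction above DMSO vehicle baseline.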 The gist of the method:
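GSTA2 mRNA quantified by qNPA chemiluminescence in human primary hepatocyte lysates after 48 h of daily fresh chemical dosing. Increases fitted against 0.2% DMSO vehicle baseline; cytotoxicity from morphology annotated yes/no.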

Read-out in experiment [10]: sulfotransferase (SULT2A), SULT2A1 (gene 6822)
Nature of the experiment: CLD_SULT2A_48hr: CellzDirect (CLD) Gene Expression Assay for sulfotransferase (SULT2A) at 48 hours (AID 2283710).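 Also: hits raise SULT2A1 transcript above the 0.2% DMSO vehicle baseline.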 The gist of the method:
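SULT2A1 transcript measured by qNPA chemiluminescence in human primary hepatocyte cultures after 48 h, with fresh dosing solutions on two consecutive days; gain-of-signal fitting against 0.2% DMSO vehicle; cytotoxicity annotated from phase-contrast morphology.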

A short description of experiment [11]: CEETOX_H295R_MTT_cell_viability: Viability Assessment in the CeeTox HT-H295R MTT Assay (AID 2283718; active = hit-call score of the fitted dose curve at least 0.9, where 1 is the maximum; inactive = score below 0.9). The gist of the method: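 MTT reduction (0.5 mg/ml, 4 h at 37 C; absorbance at 570 and 650 nm) gave viability as background-corrected percent change versus controls. H295R cells had 48 h forskolin (10 uM) prestimulation, then 48 h chemical exposure at 0.1% DMSO.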

Read-out in experiment [12]: glucuronosyltransferase (UGT1A1), UGT1A1 (gene 54658)
Kind of experiment: CLD_UGT1A1_48hr: CellzDirect (CLD) Gene Expression Assay for glucuronosyltransferase (UGT1A1) at 48 hours (AID 2283709).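 Also: actives increase expression relative to DMSO so potency refers to induction.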 The gist of the method:
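Quantitative nuclease protection assay (chemiluminescent) for UGT1A1 mRNA at 48 h in human hepatocyte cultures from two donors, redosed daily with fresh solutions. Induction fitted relative to 0.2% DMSO; phase-contrast morphology annotated cytotoxicity.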

Experiment [13] concerns Thyroperoxidase (TPO), gene 445522. Nature of the experiment: CCTE_Simmons_GUA_TPO: CCTE's Guaiacol Assay for Thyroperoxidase (TPO) Inhibition, Simmons Lab (AID 2283750). The gist of the method:
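Porcine thyroid microsomes (25 ug) in 200mM potassium phosphate, preincubated 30 s at 37C with compound (8 concentrations, 5 nM–87.5 uM) and 35mM guaiacol; 1mM H2O2 starts reaction. Absorbance change at 450nm over first 80 s; loss of signal versus DMSO, three replicates.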

Read-out in experiment [14]: Cytochrome P450 2C9 (Homo sapiens) (UniProt P11712)
Nature of the experiment: CLD_CYP2C9_48hr: CellzDirect (CLD) Gene Expression Assay for xenobiotic metabolism (CYP2C9) at 48 hours (AID 2283701; active = hit-call score of the fitted dose curve at least 0.9, where 1 is the maximum; inactive = score below 0.9). The gist of the method:
(§1)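 mRNA level measured by quantitative nuclease protection (S1 digestion, chemiluminescent detection) in lysates of human primary hepatocytes exposed 48 h with daily re-dosing. Induction fitted positively versus 0.2% DMSO; morphology-based cytotoxicity flagged yes/no.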

Read-out in experiment [15]: xenobiotic metabolism (CYP2C9), CYP2C9 (gene 1559)
Kind of experiment: CLD_CYP2C9_48hr: CellzDirect (CLD) Gene Expression Assay for xenobiotic metabolism (CYP1A2) at 48 hours (AID 2283701). The gist of the method:
as §1

Records with an inconclusive call do not appear. Active and inactive are the calls of the source. The calls were made as follows, unless noted: active = hit-call score of the fitted dose curve at least 0.9, where 1 is the maximum; inconclusive = response in the unintended direction; inactive = score below 0.9.

Sequence of Broad substrate specificity ATP-binding cassette transporter ABCG2 (Homo sapiens) (Q9UNQ0 whole entry, looked up): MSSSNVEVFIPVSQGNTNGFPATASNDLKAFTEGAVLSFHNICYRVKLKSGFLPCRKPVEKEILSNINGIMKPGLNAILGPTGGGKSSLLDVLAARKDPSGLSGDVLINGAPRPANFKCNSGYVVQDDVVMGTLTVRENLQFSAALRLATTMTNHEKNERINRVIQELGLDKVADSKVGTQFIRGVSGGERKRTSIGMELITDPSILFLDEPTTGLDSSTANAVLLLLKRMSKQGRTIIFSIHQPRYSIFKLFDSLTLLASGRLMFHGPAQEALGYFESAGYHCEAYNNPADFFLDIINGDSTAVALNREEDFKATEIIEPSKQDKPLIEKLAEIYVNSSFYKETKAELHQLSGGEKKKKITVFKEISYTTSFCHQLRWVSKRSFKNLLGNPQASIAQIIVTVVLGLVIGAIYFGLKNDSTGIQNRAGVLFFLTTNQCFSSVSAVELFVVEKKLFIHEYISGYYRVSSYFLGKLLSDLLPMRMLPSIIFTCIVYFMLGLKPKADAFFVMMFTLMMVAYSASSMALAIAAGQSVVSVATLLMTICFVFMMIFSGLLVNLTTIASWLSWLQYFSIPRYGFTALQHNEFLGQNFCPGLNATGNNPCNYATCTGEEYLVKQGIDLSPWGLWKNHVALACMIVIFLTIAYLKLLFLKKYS

As a reminder, the AC50 is the concentration giving half of the maximal activity seen. Turning to `CS(=O)(=O)c1cc(C(F)(F)F)ccc1C(=O)c1cnoc1C1CC1`, the values for the AC50 in experiment [1], in [2] and in [5] were 9.48 µM (active), 20 µM (active) and 0.0772 µM (active), respectively. Also, the call in experiment [3], in experiment [4], in experiment [6] and in experiment [7] was inactive.

As to `CNC(=O)N(C)c1nnc(C(C)(C)C)s1`, the call in experiment [8], in experiment [2], in [3], in [4], in experiment [9] and in experiment [7] was inactive.

Regarding `CCN(CC)c1nc(C)cc(OP(=S)(OC)OC)n1`, the AC50 in experiment [1] is 0.684 µM (active); in [2], 7.6 µM (active); in [4] it was 9.28 µM (active). Also, the compound was classed as inactive in experiment [10], in [11] and in [7].

In the case of `Cc1ccc(N=CN(C)C=Nc2ccc(C)cc2C)c(C)c1`, the results for the AC50 in experiment [2], in experiment [3] and in [4] were 0.673 µM (active), 17.4 µM (active) and 5.87 µM (active), respectively. Besides, the compound was called inactive in experiment [7].

Regarding `O=C(Nc1ccccc1-c1ccc(Cl)cc1)c1cccnc1Cl`, the AC50 in [1] is 1.89 µM (active); in experiment [2], 4.95 µM (active); in [4], 20 µM (active); in [5] it was 50 µM (active). Also, the call in experiment [8], in [6], in [11] and in experiment [7] was inactive.

On to `CCC(C)n1c(=O)[nH]c(C)c(Br)c1=O` (stereo not given), for which the AC50 in [1] is 3.28 µM (active); in [2], 11.8 µM (active); in experiment [4], 8.72 µM (active). The result in [5], in experiment [6], in experiment [11] and in [7] was inactive.

`CCNC(=O)NC(=O)C(C#N)=NOC`: the outcome in [8], in experiment [2], in [3], in [4], in experiment [12] and in [5] was inactive. Besides, the outcome in [6] was inactive. The AC50 in [7] is 32.4 µM (active).

For `Nc1cnn(-c2ccccc2)c(=O)c1Cl`, the AC50 in experiment [2] was 4.24 µM (active). The outcome in [3], in [4], in [10], in experiment [11] and in experiment [7] was inactive.

For `COCC(C)N(C(=O)CCl)c1c(C)csc1C` (stereo not given), the AC50 in experiment [1] is 5.14 µM (active); in experiment [7], 29.2 µM (active). Also, the result in [3], in experiment [4] and in [12] was inactive.

Turning to `COP(=S)(OC)Oc1ccc([N+](=O)[O-])c(C)c1`, the half-maximal activity concentration (AC50) in experiment [1] was 2.67 µM (active); in experiment [2], 3.97 µM (active); in experiment [4], 20 µM (active). For the same compound, the outcome in experiment [3], in experiment [11], in experiment [7] and in experiment [13] was inactive.

With `Clc1nc(Cl)nc(Nc2ccccc2Cl)n1`, the compound was classed as inactive in experiment [1], in experiment [8], in experiment [2], in experiment [3], in experiment [4] and in [9]. Further, the outcome in experiment [11] and in experiment [7] was inactive.

On to `Cc1cnc(C2=NC(C)(C(C)C)C(=O)N2)c(C(=O)O)c1` (stereo not given), for which the outcome in experiment [14], in [8], in [2], in [4] and in experiment [7] was inactive.

With `Cn1c(-c2ccccc2)cc(-c2ccccc2)[n+]1C`, the result in experiment [8], in [3], in [4] and in experiment [7] was inactive. Besides, the AC50 in experiment [5] is 25.3 µM (active); in experiment [6], 10.9 µM (active).

Consider `CCOc1nc(C(Cl)(Cl)Cl)ns1`, for which the outcome in experiment [14], in experiment [8], in experiment [12], in experiment [6], in experiment [11] and in experiment [7] was inactive. The values for the half-maximal activity concentration (AC50) in experiment [2], in experiment [4] and in [5] were 5.52 µM (active), 3.97 µM (active) and 0.11 µM (active), respectively.

`O=P(O)(O)CCCl`: the result in experiment [1], in experiment [8], in experiment [2], in experiment [4] and in [7] was inactive.

Turning to `CCCCOCN(C(=O)CCl)c1c(CC)cccc1CC`, the results for the AC50 in [1], in experiment [2] and in experiment [4] were 2.5 µM (active), 9.38 µM (active) and 11.5 µM (active), respectively. The call in experiment [8] and in experiment [7] was inactive.

Regarding `CC(C)NC(=O)N1CC(=O)N(c2cc(Cl)cc(Cl)c2)C1=O`, the concentration at half-maximal activity (AC50) is 3.92 µM (active) in [1], 4.68 µM (active) in experiment [2] and 12.3 µM (active) in experiment [4]. The compound was called inactive in experiment [12], in experiment [11] and in experiment [7].

On to `O=C(O)c1c(Cl)ccc2cc(Cl)cnc12`, for which the call in experiment [1], in experiment [2], in experiment [4], in experiment [9] and in experiment [7] was inactive. The AC50 in experiment [15] was 69 nM (active).

With `CC(C)(C)C(=O)C(Oc1ccc(Cl)cc1)n1cncn1` (stereo not given), the concentration at half-maximal activity (AC50) in [1] was 3.31 µM (active); in experiment [2], 12.9 µM (active); in experiment [4] it was 8.65 µM (active); in [6], 34.3 µM (active); in experiment [7] it was 33.6 µM (active). Further, the outcome in experiment [3], in [12], in experiment [5] and in experiment [11] was inactive.

`CCOC(=O)C(C)OC(=O)c1cc(Oc2ccc(C(F)(F)F)cc2Cl)ccc1[N+](=O)[O-]` (stereo not given): the AC50 is 20 µM (active) in experiment [1], 20 µM (active) in experiment [2], 20 µM (active) in experiment [4] and 4.61 µM (active) in experiment [10]. Also, the compound was classed as inactive in [11] and in [7].

For `COc1cc(Cl)c(OC)cc1Cl`, the AC50 in [1] is 0.0752 µM (active); in experiment [4], 3.97 µM (active). Further, the compound was called inactive in experiment [2], in experiment [3], in [11] and in experiment [7].
